In all, about 420,000 compounds went through this assay and about 64,000 (15%) were called active. Inconclusive results (about 27%) are left out. Only a sample is shown. A number with no mark means an inactive call. The call rests on the fitted dose curve; in most records, active means well fitted inhibition curve with a large enough effect; inconclusive means small, poorly fitted or top-dose-only effect; inactive means flat fitted curve, though single readings scatter.
Assay: qHTS for Inhibitors of human tyrosyl-DNA phosphodiesterase 1 (TDP1): qHTS in cells in absence of CPT; further: nearly all actives have a fitted effect of over 55% in size
Settings: DT40 Tdp1-/- hTDP1 cells, no CPT, ATP luminescence, 48 h; activity change, negative = growth inhibition: at 46.2 µM (top of the series)
From the text: Human tyrosyl-DNA phosphodiesterase 1 (TDP1) is a novel repair gene, and we propose to use it as a new target for anticancer drug development. TDP1 is not an essential protein, but under treatment with topoisomerase I poison (camptothecin: CPT), TDP1 works as a critical factor for cell survival. To directly identify novel TDP1 inhibitors active in a cellular environment, we have knocked-out the Tdp1 gene in chicken DT40 cells (Tdp1-/-) and generated a complemented counterpart cells that contains a stable transfection of the human TDP1 gene (Tdp1-/-;hTDP1 cells). For the primary screen, Tdp1-/-;hTDP1 cells will be exposed to small molecules in the presence or absence of CPT, and their growth kinetics will be evaluated after 48 hours by measuring ATP activity. […] The hit compounds will then be evaluated in the presence or absence of CPT using Tdp1-/- cells. […] In tertiary assays, biochemical gel-based assays will be used to assess whether the hit compounds specifically target TDP1.
To this end, we have screened this cell line against the MLSMR in two primary screens. In one screen we add CPT and in the other we screen in the absence of CPT; this AID represents the screen where CPT was absent.
NIH Chemical Genomics Center [NCGC]
NIH Molecular Libraries Probe Centers Network [MLPCN]
Assay Submitter (PI): Yves Pommier, NCI
DT40-hTDP1 cells without 20 nM Camptothecin (add 20 microL of DMSO in 1 L of cell culture medium) were dispensed at 400 cells/5microL/well in tissue culture treated 1536-well white wall/solid bottom assay plates (Greiner Bio-One North America, NC, U.S.A.) using a Multidrop Combi 8 channel dispenser (Thermo Fisher, Waltham, MA, USA). 23 nL compounds and controls were transferred using the pin tool (Kalypsys, San Diego, CA, USA) to the assay plates. The assay plates were then incubated at 37 masculineC for a minimum 48 hr. Three microL of Cell Titer Glo solution was added to the plates and incubated at RT in dark for 30 min. Luminescence was read using ViewLux (Perkin Elmer) with 1 sec exposure slow speed, high gain and 2x binning.
On the % scale 0 is the no-effect control and ±100 the full control effect; potency means the concentration at half of the fitted maximal effect.

Row | Structure (SMILES) | activity change, negative = growth inhibition | Potency
1 | COc1ccc(Nc2cc(Sc3ccc(OC)cc3)ncn2)cc1 |  | 16.4 µM (active)
2 | Cc1cc(/C=C2/NC(=O)NC2=O)c(C)n1-c1cccnc1 | -0.13% | 
3 | Cc1ccc(S(=O)(=O)NC(=O)Nc2nc(-c3ccc(F)c(F)c3)cs2)cc1 | -3.11% | 
4 | Cc1nnc(SCC(=O)NCCOc2ccc(Cl)cc2)n1-c1ccccc1 | -22.3% | 
5 | CCOC(=O)N1CCC(NC(=O)c2cnn3ccccc23)CC1 | -5.98% | 
6 | O=C(COc1ccc2oc3c(c2c1)CCCC3)Nc1ccccn1 | -15.6% | 
7 | Cc1ccc(S(=O)(=O)CC(=O)Nc2c(C)n(C)n(-c3ccccc3)c2=O)cc1 | 20.7% | 
8 | CC(=O)Oc1ccc(-c2nc3c(C)cccc3c(=O)o2)cc1 | -8.38% | 
9 | CCCCN1C(=O)CC(N2CCOCC2)C1=O (configuration not stated) | -1.99% | 
10 | COC(=O)C1=C(C)NC(=O)/C1=C/c1ccc(CNS(=O)(=O)c2ccc(C)cc2)o1 | -16.5% | 
11 | COc1ccc(-c2[nH]ncc2CN(C)Cc2cccnc2)c(F)c1 | -19.9% | 
12 | Cc1ccc(NC(=O)C(=O)NCC(c2cccnc2)N2CCOCC2)cc1 (configuration not stated) | -17.6% | 
13 | CN(C)c1ccc(/C=c2\[nH]c(=O)/c(=C/c3ccc(N(C)C)cc3)[nH]c2=O)cc1 | -15.2% | 
14 | Cc1coc2cc3oc(=O)c(CCC(=O)O)c(C)c3cc12 | -14.3% | 
15 | Cn1cnc([N+](=O)[O-])c1Sc1ccccc1 |  | 23.1 µM (active)
16 | O=C(NNC(=O)C1CCCC1)c1ccc(F)cc1 | -16.6% | 
17 | Cc1cc(=O)oc2c1c(C)nn2-c1ccc(Cl)cc1 | -23.9% | 
18 | CCOC(=O)N1CCN(C(=O)C[C@@H]2C[C@@]3(C(=O)OC)CC(C)(C)CC=C3N(Cc3ccco3)C2=O)CC1 |  | 18.4 µM (active)
19 | COc1ccc(Cn2c(-c3ccc(Cl)cc3)c[n+]3ccccc23)cc1 |  | 1.16 µM (active)
20 | CCOc1ccccc1NC(=O)CSc1ncc(S(=O)(=O)c2ccc(C(C)(C)C)cc2)c(=O)[nH]1 | -3.29% | 
21 | Cc1ccc(S(=O)(=O)N(CCc2ccccc2)c2ccc3c(c2)C2CC3CCN2C(=O)OCc2ccccc2)cc1 (configuration not stated) |  | 9.2 µM (active)
22 | O=c1cc(CSc2ccccn2)nc(N2CCN(c3ccccc3)CC2)[nH]1 | -11.7% | 
23 | CCc1cc(Br)ccc1NC(=O)C1CCCO1 (configuration not stated) | 2.43% | 
24 | CC(=O)c1nc2ccccc2n1Cc1ccccc1 | -0.649% | 
25 | CC(NC(=O)c1cc(Sc2ccc(F)cc2F)nc2ccccc12)c1ccccc1 (configuration not stated) |  | 23.1 µM (active)
26 | O=[N+]([O-])c1ccc(S(=O)(=O)Nc2cccc(-c3ccc(N4CCCC4)nn3)c2)cc1 | -15.2% | 

Row | Structure (SMILES) | activity change, negative = growth inhibition | Potency
27 | COc1ccc(-n2c(SCC(=O)Nc3ccc(Cl)c(C)c3)nc3n[nH]c(C)c3c2=N)cc1 |  | 9.2 µM (active)
28 | O=C(COC(=O)c1ccc(O)cc1O)NNC(=O)c1cccs1 | -10% | 
29 | O=C1C(c2[nH]c3ccccc3c2O)=Nc2ccccc21 | -16.4% | 
30 | O=C(CSc1nc2[nH]c(=O)[nH]c(=O)c2s1)Nc1cccc(F)c1 | -21.4% | 
31 | O=C(CSc1nc(C2CC2)nc2ccccc12)Nc1cccc(O)c1 | -15.2% | 
32 | O=C(N/N=C/c1ccc([N+](=O)[O-])o1)c1cn(-c2ccccc2)nc1-c1ccc(F)cc1 |  | 5.8 µM (active)
33 | Cn1nccc1C(=O)NC1CCCc2c1cnn2-c1ccc(F)cc1F (configuration not stated) |  | 1.64 µM (active)
34 | CCCCS(=O)c1snnc1C (configuration not stated) | 3.05% | 
35 | COc1ccc(-c2nc(CS(=O)CC(=O)NCc3cccnc3)c(C)o2)cc1OC (configuration not stated) | -1% | 
36 | Cc1cc(C)cc(C(=O)NC(CC(N)=O)c2ccc(N3CCC(N4CCCCC4)CC3)c([N+](=O)[O-])c2)c1 (configuration not stated) | 3.31% | 
37 | COc1ccc(C(C[N+](=O)[O-])n2nc(C)cc2C)cc1 (configuration not stated) |  | 6.51 µM (active)
38 | CNC(=S)N1CCN(c2ccccn2)CC1 | 0.242% | 
39 | S=C(NCc1ccc2c(c1)OCO2)NCc1ccco1 | -18.3% | 
40 | COc1ccc(NC(=O)CN(C)C(=O)/C=C/c2cn(Cc3ccccc3)nc2-c2cccnc2)cc1 | -21.8% | 
41 | CC(c1ccccn1)N(CCN(C)C)C(=S)Nc1ccccc1F (configuration not stated) | -10.4% | 
42 | O=C(O)CC(c1ccccc1F)N1Cc2ccccc2C1=O (configuration not stated) | 2.01% | 
43 | CC(=O)c1ccc[n+](C(C)CCC(C)[n+]2cccc(C(C)=O)c2)c1 (configuration not stated) | -1.47% | 
44 | COc1cc(NC(=S)NCc2ccc(S(N)(=O)=O)cc2)cc(OC)c1 | -21.2% | 
45 | CC(=O)N[C@@H](C)C(=O)N1CCC(n2nccc2NC(=O)CCCc2ccccc2)CC1 | 26.3% | 
46 | CCOc1cc(C2C(C(=O)Nc3ccc(OC)cc3)=C(C)Nc3nc(SC)nn32)ccc1O (configuration not stated) | -2.38% | 
47 | CC(=O)Nc1ccc(NC(=O)c2sc3nc4c(c(-c5ccc(C)cc5)c3c2N)CCC4)cc1 | -9.97% | 
48 | O=C(O)CCC(=O)N(Cc1ccccc1)Cc1ccccc1 | 2.82% | 
49 | COc1cccc(CNC(=O)C2CCN(S(=O)(=O)c3ccc4c(ccn4C)c3)CC2)c1 | 1.01% | 
50 | c1ccc(-c2c[nH]c(-c3ccccc3)c2)cc1 | -2.86% | 
51 | c1ccc(-c2cc(-c3ccccc3)[nH]n2)cc1 | -8.4% | 
52 | Cc1ccc(S(=O)(=O)/N=S(\C)C(C)C)cc1 (configuration not stated) | -14.2% | 
